Screens: PubChem BioAssay, The Scripps Research Institute Molecular Screening Center
PKA-R2B act = activates the human PKA-R2B holoenzyme complex | PKA-R2B holoenzyme dissociation, Cy5-IP20 fluorescence polarization; R2B truncated from residue 108, S112A mutant; 0% DMSO only, 100% 113 µM cGMP | activation, % at 11.4 µM | hit rate 0.079% among 340,000;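 active = activation above a cutoff set at the mean over all compounds plus 3 SD, cut at about 18% in these data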;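 also: higher means more holoenzyme dissociation and a rise in polarization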
Target sequence (P31323 whole entry, looked up, other chains not shown, the tested form may be a part): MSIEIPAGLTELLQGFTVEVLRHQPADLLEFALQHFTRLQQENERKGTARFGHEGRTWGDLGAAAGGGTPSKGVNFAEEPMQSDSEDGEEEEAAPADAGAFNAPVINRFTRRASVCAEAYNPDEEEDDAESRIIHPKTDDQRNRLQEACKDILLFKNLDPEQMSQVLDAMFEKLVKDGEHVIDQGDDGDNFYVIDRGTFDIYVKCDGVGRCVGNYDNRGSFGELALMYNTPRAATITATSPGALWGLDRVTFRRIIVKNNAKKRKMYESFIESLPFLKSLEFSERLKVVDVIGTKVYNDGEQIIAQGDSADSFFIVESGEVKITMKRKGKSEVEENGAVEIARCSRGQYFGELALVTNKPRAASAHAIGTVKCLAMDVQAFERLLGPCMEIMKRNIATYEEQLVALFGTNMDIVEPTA
bovine MsrA act = bovine methionine sulfoxide reductase A activation. purified bovine MsrA, absorbance read-out. activation, % at 10.6 µM. hit rate 0.3% among 360,000. AID 602163; in the data active = activation above about 7.5%
PKA-R1A activ = PKA-R1A complex activation. PKA-R1A dissociation, Cy5-IP20 fluorescence polarization; scaled: DMSO 0%, 113 µM cGMP 100%. activation, % at 11.4 µM. hit rate 0.083% among 340,000. AID 504707;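 active = percent activation above the mean of all tested compounds plus 3 SD, cut at about 19% in these data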;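 also: higher means more PKAc released from R1A so a rise in polarization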
MsrA inhibitor = inhibitors of bovine MsrA | purified bovine MsrA, absorbance read-out | inhibition, % at 15.5 µM | hit rate 0.75% among 360,000 | AID 651718
MsrA conf = confirmation of bovine MsrA inhibitors | purified bovine MsrA, absorbance read-out | hit rate 41% among 2,300 | AID 651822 | shares compounds with MsrA inhibitor | inhibition, % at 15.5 µM;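 also: coupled to thioredoxin reductase with NADPH and selenocystamine and DMSO as substrate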
Each line names hits and unclear results; the compound was inactive in the other large screens (follow-up assays come after a bar, where shown). Compounds with a hit are over-represented: about 1.1% of the library has one in this group of screens. Rule as the data show it, unless noted: active = inhibition above about 4.5%; inactive = the rest.

O=C(CCN1C(=O)S/C(=C/c2ccccc2)C1=O)Nc1ccc(C(=O)O)c(O)c1	MsrA inhibitor 5.7 | MsrA conf inactive
CC1(C)C=C(c2ccc(C=O)s2)CC(C)(C)N1	none
O=C(N/N=C/c1cc(Br)c(O)c(Br)c1)C1CC1	MsrA inhibitor 5.3 | MsrA conf 4.6
O=C(CN1C(=O)S/C(=C\c2ccccc2)C1=O)Nc1cc([N+](=O)[O-])ccc1O	MsrA inhibitor 4.8 | MsrA conf 4.6
CCCN1CCCCC(NC(=O)OC(C)(C)C)C1=O (centres undefined)	none (no result: PKA-R2B act, bovine MsrA act, PKA-R1A activ)
O=C1CCCN1CC(O)CS(=O)(=O)Cc1ccc(Cl)cc1 (centres undefined)	none (no result: PKA-R2B act, PKA-R1A activ)
Cc1ccsc1/C=N\NC(=O)c1cc(C(C)(C)C)[nH]n1	MsrA inhibitor 5.3 | MsrA conf inactive
CN=Cc1nc(-c2ccccc2)oc1O	MsrA inhibitor 9.9 | MsrA conf 7.3
Cc1ccc(C2(c3noc(CN4CCOCC4)n3)CCCC2)cc1	none
COC(=O)c1cc2c(c3c4ccccc4n(S(=O)(=O)c4cccc(C)c4)c13)C(=O)N(C)C2	none (no result: PKA-R2B act, bovine MsrA act, PKA-R1A activ)
COc1ccc(-n2c(SCC(=O)NCc3ccco3)nc3sc4c(c3c2=O)CCN(C)C4)cc1	none
Cc1cc(=O)n(-c2ccccc2Cl)[nH]1	none
Cn1ccnc1SCCC#N	none
CN(Cc1ccccc1)C1=CC(=[N+]2CCCC2)CC(C)(C)C1	MsrA inhibitor 5.5 | MsrA conf inactive
CCN1CCN(C(=O)C23CCC(C)(C(=O)C2Br)C3(C)C)CC1 (centres undefined)	none
Cc1ccc(C2(c3noc(CN4CCC(C(=O)N5CCOCC5)CC4)n3)CCCC2)cc1	MsrA inhibitor 4.7 | MsrA conf inactive
NC(=S)NN=Cc1ccc(-c2ccc(S(=O)(=O)Nc3ncccn3)cc2)o1	none
CC(C)NC(=O)OC[C@H]1O[C@H](C#Cc2ccc(C(C)(C)C)cc2)C=C[C@H]1O	none (no result: PKA-R2B act, bovine MsrA act, PKA-R1A activ)
C[C@]12Cc3ccccc3C1CC1=N[C@@H](c3ccc(C(F)(F)F)cc3)O[C@@]13C[C@@H]2C(=O)N3C1CCN(Cc2ccccc2)CC1 (some centres undefined)	none (no result: PKA-R2B act, bovine MsrA act, PKA-R1A activ)
COc1ccc(CC(=O)N/N=C/c2ccc(-c3ccc(F)cc3)o2)cc1OC	none
COc1ccc(-n2c(SCC(N)=O)nc3sc4c(c3c2=O)CCN(C)C4)cc1	MsrA inhibitor 6.1 | MsrA conf inactive
CCCNC(=O)COC(=O)/C=C/c1ccc(C)o1	MsrA inhibitor 5.8 | MsrA conf 5.5
Cc1cc(O)cc(=O)n1-c1cc(Cl)cc(Cl)c1	none (no result: PKA-R2B act, bovine MsrA act, PKA-R1A activ)
O=C(CN1C(=O)S/C(=C/c2ccccn2)C1=O)N1CCOCC1	MsrA inhibitor 5.3 | MsrA conf 4.8
CCOC(=O)/C(C#N)=C1/C=CNC(=O)N1	MsrA inhibitor 4.7 | MsrA conf inactive
CC(Nc1cc(N2CCOCC2)ccc1[N+](=O)[O-])c1ccccc1 (centres undefined)	MsrA inhibitor 29.6 | MsrA conf 20.6
O=C(N/N=C/c1cc([N+](=O)[O-])ccc1O)C1CC1	MsrA inhibitor 5.4 | MsrA conf inactive
O=C(O)c1ccc(/C=C/C(=O)c2ccc3c(c2)OCCCO3)cc1	MsrA inhibitor 6.5 | MsrA conf inactive
O=C(CCN1C(=O)S/C(=C\c2ccccc2)C1=O)N1CCOCC1	MsrA inhibitor 5.7 | MsrA conf inactive
CC(=O)C1=C(O)C(=O)N(Cc2cccnc2)C1c1ccccc1 (centres undefined)	MsrA inhibitor 6.4 | MsrA conf inactive
O=C(CN1C(=O)S/C(=C\C=C\c2ccccc2)C1=O)NC1CCS(=O)(=O)C1 (centres undefined)	none
Nc1ccc(-c2nc3ccc(N)cc3s2)cc1	MsrA inhibitor 5.6 | MsrA conf 7.5
Nc1[nH]c(C(=O)c2ccccc2)c(-c2ccc(Cl)cc2F)c1C(=O)NCCc1c[nH]c2ccccc12	none (no result: PKA-R2B act, bovine MsrA act, PKA-R1A activ)
CCN(CC)C1=CC(=[N+]2CCCC2)CC(C)(C)C1	MsrA inhibitor 5.7 | MsrA conf inactive
Cc1ccc(C(=O)N2N=C(c3cccc(NS(C)(=O)=O)c3)CC2c2cccs2)cc1 (centres undefined)	none
c1ccc2nc(-c3nc4ccccc4[nH]3)ccc2c1	MsrA inhibitor 5.0 | MsrA conf 4.7
COc1ccc(-n2sc3ccccc3c2=O)cc1	none
Cc1cc2c(c(=O)o1)[C@@]1(C(=O)N(C)c3ccccc31)C1=C(CC3(CCCCC3)OC1=O)O2	none (no result: PKA-R2B act, bovine MsrA act, PKA-R1A activ)
C=CCN=C1NC(c2cccc(C(F)(F)F)c2)C(C(=O)OC)=C(C)N1Cc1ccccc1C(F)(F)F (centres undefined)	none (no result: PKA-R2B act, bovine MsrA act, PKA-R1A activ)
Cc1nn(C)cc1/C=C/C(=O)c1cccs1	MsrA inhibitor 5.4 | MsrA conf inactive
O=C(CN1C(=O)S/C(=C\c2ccccc2)C1=O)NC1CCS(=O)(=O)C1 (centres undefined)	MsrA inhibitor 5.3 | MsrA conf inactive
COc1ccc(N2CC(NS(=O)(=O)c3ccc4ccccc4c3)CC2=O)cc1OC (centres undefined)	none
CCN(CC)S(=O)(=O)c1ccc(N/N=C/c2ccc(O)cc2)nc1	MsrA inhibitor 5.7 | MsrA conf 4.9
COc1ccc(C(C)=O)cc1CN1C(=O)NC2(CCCCC2)C1=O	none
CNc1ncnc2sc(-c3ccccc3)cc12	none
COc1c(C)cc(C(O)c2ncc(-c3ccccc3C)[nH]2)cc1C (centres undefined)	none (no result: PKA-R2B act, PKA-R1A activ)
COC(=O)c1ccc(-c2ccc(/C=N/NC(=O)Cc3nnc(N)s3)o2)cc1	MsrA inhibitor 4.8 | MsrA conf inactive
COC(=O)c1sc(NC(=O)COc2cccnc2[N+](=O)[O-])c(C(=O)OC)c1C	none
O=c1oc2ccccc2c(NCc2ccccc2)c1[N+](=O)[O-]	MsrA inhibitor 5.8 | MsrA conf 5.0
O=C(N/N=C/C=N/NC(=O)c1ccco1)c1ccco1	MsrA inhibitor 7.6 | MsrA conf 6.1
CC(C)=CCCC1=CC[C@H]2[C@@H](C1)C(C(C)C)=CC(=O)[C@@]2(C)O	none (no result: PKA-R2B act, bovine MsrA act, PKA-R1A activ)
O=C(C(=O)c1ccc(O)c(O)c1)c1ccc(O)c(O)c1	MsrA inhibitor 7.6 | MsrA conf 8.3
CN1CCc2c(sc3nc(SCC(=O)NCc4ccco4)n(-c4ccccc4)c(=O)c23)C1	MsrA inhibitor 6.4 | MsrA conf inactive
CCOc1ccc(C(=O)N/N=C/c2ccc(-c3ccc(S(=O)(=O)Nc4ncccn4)cc3)o2)cc1	MsrA inhibitor 6.0 | MsrA conf 4.9
O=C1CC(C(=O)Nc2ccccc2)S/C(=N\N=C\c2ccco2)N1 (centres undefined)	MsrA inhibitor 5.0 | MsrA conf 5.4
Cc1ccc(C(=O)CC(=O)c2ccc(C)cc2O)cc1	none
COc1cc2c(c(OC)c1OC)[C@@]1(c3ccccc3)CCCC[C@H]1[C@@H]2NC(=O)C(F)(F)F	none (no result: PKA-R2B act, bovine MsrA act, PKA-R1A activ)
Cc1cccc(NC(=S)N(CCN(C)C)Cc2cc3cc(C)cc(C)c3[nH]c2=O)c1	none
Nc1cc2sc(-c3ccc(C(=O)O)cc3)nc2cc1Cl	MsrA inhibitor 5.5 | MsrA conf inactive
COC(=O)N/N=C/c1cn(Cc2ccc(F)cc2)c2ccccc12	none
Cc1ccc(C2/C(=C(\O)c3c(C)nc4c(C)cccn34)C(=O)C(=O)N2CCN(C)C)o1 (centres undefined)	none
CCN(CC)c1ccc(/C=N/NC(=O)c2ccco2)cc1	MsrA inhibitor 5.2 | MsrA conf inactive
COc1ccc(C2CC(=O)C(c3cccc(Cl)c3)=CN2Cc2ccccc2)cc1 (centres undefined)	none (no result: PKA-R2B act, bovine MsrA act, PKA-R1A activ)
